# From the antibiotic and cytotoxicity screens of Wong et al. (2023)
# Among all 39,000 compounds or so, about 1,500 (3.8%) were called active. The list comes from a sample in which actives are over-represented; it also holds similar structures and randomly drawn compounds.
# System: HSkMC (human skeletal muscle cells)
# Assay: cytotoxicity call (relative viability < 0.9)
# Settings: 10 µM
row,SMILES,cytotoxicity call
1,O=C(Nc1cc(Cl)ccc1Cl)c1cc(Cl)ccc1NS(=O)(=O)c1ccc(Cl)c([N+](=O)[O-])c1,inactive
2,C[C@@H]1CCCCO[C@@H](CN(C)C(=O)Nc2cccc3ccccc23)[C@@H](C)CN([C@H](C)CO)C(=O)c2cc(NC(=O)Nc3cccc4ccccc34)ccc2O1,inactive
3,Cc1noc(C)c1NC(=O)Nc1ccc2c(c1)C(=O)N([C@@H](C)CO)C[C@@H](C)[C@@H](CN(C)C(=O)C1CCCCC1)OCCCC[C@@H](C)O2,inactive
4,C[C@H](CO)N1C[C@H](C)[C@H](CN(C)C(=O)C2CC2)Oc2ncc(-c3ccc(C(=O)N(C)C)cc3)cc2C1=O,inactive
5,O=C(Cn1ccc([N+](=O)[O-])n1)n1cccn1,inactive
6,C[C@@H](O)Cn1cnc2c1c(=O)n(C)c(=O)n2C,inactive
7,COCC(=O)N1C[C@]2(C1)CN([C@H](CO)c1c2c2ccc(cc2n1C)OC)C(=O)CN1CCOCC1,inactive
8,C[C@@H]1CN([C@@H](C)CO)C(=O)CCCn2cc(nn2)CO[C@@H]1CN(C)C(=O)Nc1cccc(C(F)(F)F)c1,inactive
9,O=C(C[C@@H]1C=C[C@H](NC(=O)c2ccc3c(c2)OCO3)[C@H](CO)O1)NCc1ccc(Oc2ccccc2)cc1,inactive
10,Cc1ccc(S(=O)(=O)N(C)C[C@@H]2OCCCC[C@@H](C)Oc3ccc(NS(=O)(=O)c4ccc(F)cc4)cc3C(=O)N([C@H](C)CO)C[C@H]2C)cc1,active
11,Cc1noc(C)c1S(=O)(=O)N(C)C[C@@H]1OCCCC[C@@H](C)Oc2ccc(NS(C)(=O)=O)cc2C(=O)N([C@@H](C)CO)C[C@@H]1C,inactive
12,C[C@@H]1CCCCO[C@@H](CN(C)Cc2ccc(Cl)c(Cl)c2)[C@@H](C)CN([C@@H](C)CO)C(=O)c2cc(NS(=O)(=O)c3ccc(Cl)cc3)ccc2O1,active
13,C[C@H](CO)N1C[C@H](C)[C@@H](CN(C)S(C)(=O)=O)OCCCC[C@H](C)Oc2ccc(NS(=O)(=O)c3cn(C)cn3)cc2C1=O,inactive
14,COCc1cn(CC[C@@H]2CC[C@@H](NC(=O)CCN3CCCCC3)[C@@H](CO)O2)nn1,inactive
15,Cc1nn(C)cc1NC(=O)C[C@@H]1CC[C@H]2[C@H](COc3ccc(NC(=O)C4CCOCC4)cc3C(=O)N2C)O1,inactive
16,COc1ccc(S(=O)(=O)N(C)C[C@@H]2Oc3ccc(NS(C)(=O)=O)cc3CC(=O)N([C@H](C)CO)C[C@H]2C)cc1,inactive
17,COc1ccc(NC(=O)Nc2ccc3c(c2)CC(=O)N([C@@H](C)CO)C[C@@H](C)[C@H](CN(C)Cc2ccc(Oc4ccccc4)cc2)O3)cc1,active
18,COc1ccc2c3c([nH]c2c1)[C@@H](CO)N(C[C@]13CN(Cc2cc(on2)-c2ccccc2)C1)C(=O)Nc1ccc(cc1)F,inactive
19,C[C@H]1CN([C@@H](C)CO)C(=O)c2cc(NC(=O)Nc3ccc(C(F)(F)F)cc3)ccc2O[C@H]1CN(C)Cc1ccc2c(c1)OCO2,inactive
20,C[C@H](CO)N1C[C@H](C)[C@H](CN(C)Cc2ccc(C(=O)O)cc2)Oc2ccc(NC(=O)Nc3ccc(C(F)(F)F)cc3)cc2CC1=O,inactive
21,CC(C)NC(=N)NC(=N)Nc1ccc(Cl)cc1.Cl,inactive
22,COc1ccc([Si](C)(C)[C@@H]2[C@@H](CCO)O[C@]3(C(=O)N(Cc4ccccc4)c4ccc(N(C=O)c5ccccc5)cc43)[C@H]2C)cc1,inactive

row,SMILES,cytotoxicity call
1,C[C@H](CO)N1C[C@H](C)[C@H](CN(C)Cc2ccc(Cl)c(Cl)c2)Oc2c(NC(=O)Nc3ccccc3)cccc2C1=O,inactive
2,C[C@H]1CN([C@@H](C)CO)C(=O)c2cccc(NS(=O)(=O)c3cn(C)cn3)c2O[C@@H]1CN(C)CC1CCCCC1,inactive
3,C[C@H](NC(=O)c1c(N)nn2cccnc12)c1cc2cccc(C#Cc3cnn(C)c3)c2c(=O)n1-c1ccccc1,active
4,O=C(C[C@H]1C[C@H]2c3cc(NC(=O)Nc4ccccc4F)ccc3O[C@H]2[C@@H](CO)O1)NCc1ccc(Oc2ccccc2)cc1,active
5,CC(=O)N1Cc2cc(C(=O)NCc3cccc(F)c3)nc(-c3cccc(C4=CCCCC4)c3)c2[C@@H]1CCO,inactive
6,COC(=O)[C@H]1c2cc3c(c(O)c2[C@@H](O[C@@H]2O[C@H](C)[C@H](OC)[C@](C)(OC)[C@@H]2OC)C[C@@]1(C)O)C(=O)c1c(O)cc2c(c1C3=O)O[C@H]1O[C@@]2(C)[C@@H](O)[C@H](N(C)C)[C@@H]1O,inactive
7,COc1ccccc1CN(C)C[C@@H]1OCc2ccccc2-c2c(n(C)c3ccccc23)C(=O)N([C@H](C)CO)C[C@@H]1C,inactive
8,CO[C@@H]1CN(C)C(=O)c2cc(NC(=O)Nc3ccccc3F)ccc2OC[C@@H](C)N(CCC(F)(F)F)C[C@H]1C,inactive
9,CCc1c(O)cc(O)c(C(=O)c2ccc(OCCN3CCOCC3)c(OC)c2)c1CC(=O)N(CCOC)CCOC,active
10,C[C@H](CO)N1C[C@H](C)[C@H](CN(C)C(=O)Cc2ccccn2)Oc2cc(-c3cccc(C(=O)N(C)C)c3)ccc2S1(=O)=O,inactive
11,O=C(C[C@H]1CC[C@@H]2[C@H](COC[C@H](O)CN2S(=O)(=O)c2ccc(Cl)cc2)O1)NCC1CCCCC1,inactive
12,C[C@H](CO)N1C[C@H](C)[C@H](CN(C)Cc2ccc3c(c2)OCO3)OCCCC[C@H](C)Oc2ccc(NC(=O)Cc3ccccc3)cc2C1=O,inactive
13,O=C(C[C@H]1CC[C@H]2[C@@H](COC[C@@H](O)CN2C(=O)c2cccnc2)O1)NCc1ccc(-c2ccccc2)cc1,inactive
14,C[C@H](CO)N1C[C@H](C)[C@@H](CN(C)Cc2ccc(C(=O)Nc3ccccc3N)cc2)Oc2ccc(NC(=O)CCN3CCOCC3)cc2CC1=O,inactive
15,O=C(C[C@H]1C[C@H]2c3cc(NC(=O)Nc4ccccc4F)ccc3O[C@H]2[C@H](CO)O1)NCc1ccc(Oc2ccccc2)cc1,inactive
16,C[C@@H]1CCCCO[C@@H](CN(C)Cc2ccc(Cl)c(Cl)c2)[C@H](C)CN([C@H](C)CO)C(=O)c2cc(NC(=O)Cc3ccccc3)ccc2O1,active
17,CO[C@H]1CN(C)C(=O)c2cc(NC(=O)Nc3ccc(Cl)cc3)ccc2OC[C@@H](C)N(C(=O)Nc2c(C)noc2C)C[C@H]1C,inactive
18,C[C@@H]1CCCCO[C@@H](CN(C)Cc2ccc(C(F)(F)F)cc2)[C@@H](C)CN([C@@H](C)CO)C(=O)c2cc(NS(=O)(=O)c3ccc(Cl)cc3)ccc2O1,inactive
19,CSCC[C@H](NC(=O)[C@H](Cc1ccc(OS(=O)(=O)O)cc1)NC(=O)[C@@H](N)CC(=O)O)C(=O)NCC(=O)N[C@@H](Cc1c[nH]c2ccccc12)C(=O)N[C@@H](CCSC)C(=O)N[C@@H](CC(=O)O)C(=O)N[C@@H](Cc1ccccc1)C(N)=O,active
20,Cc1noc(C)c1S(=O)(=O)Nc1ccc2c(c1)C(=O)N([C@@H](C)CO)C[C@H](C)[C@@H](CN(C)C(=O)Nc1ccccc1)OCCCC[C@@H](C)O2,inactive
21,C[C@H](CO)N1C[C@H](C)[C@@H](CN(C)Cc2ccc(C(F)(F)F)cc2)Oc2c(NC(=O)Nc3ccc(F)cc3)cccc2C1=O,inactive
22,C[C@@H]1CCCCO[C@@H](CN(C)C(=O)Nc2cccc3ccccc23)[C@@H](C)CN([C@@H](C)CO)C(=O)c2cc(NC(=O)Nc3ccc(C(F)(F)F)cc3)ccc2O1,active

row,SMILES,cytotoxicity call
1,Cc1ccc(S(=O)(=O)Nc2ccc3c(c2)C(=O)N([C@@H](C)CO)C[C@@H](C)[C@H](CN(C)Cc2ccc(-c4ccccc4)cc2)O3)cc1,inactive
2,[N-]=[N+]=Nc1ccccc1[C@H]1OC(c2ccc(OCCCO)cc2)=N[C@@]1(CCS(=O)(=O)c1ccccc1)C(=O)N1CCCCC1,inactive
3,C[C@H]1CN([C@@H](C)CO)C(=O)c2cccc(NC(=O)Nc3ccc(C(F)(F)F)cc3)c2O[C@@H]1CN(C)C(=O)Nc1ccccc1,inactive
4,C[C@@H]1CN([C@@H](C)CO)C(=O)c2cc(NS(=O)(=O)c3cn(C)cn3)ccc2O[C@H]1CN(C)Cc1ccc(C(=O)O)cc1,inactive
5,COc1ccc(C#Cc2cnc3c(c2)C(=O)N([C@@H](C)CO)C[C@H](C)[C@H](CN(C)CC2CCOCC2)O3)cc1,inactive
6,C[C@@H]1CN([C@@H](C)CO)C(=O)c2cc(NC(=O)Nc3cccc4ccccc34)ccc2O[C@@H](C)CCCCO[C@@H]1CN(C)C(=O)C1CCCCC1,active
7,C[C@H]1CN([C@@H](C)CO)C(=O)Cc2cc(NS(=O)(=O)c3cccs3)ccc2O[C@H]1CN(C)Cc1ccc(Cl)c(Cl)c1,active
8,C[C@@H]1CN([C@H](C)CO)S(=O)(=O)c2ccc(C#Cc3ccncc3)cc2O[C@H]1CN(C)C(=O)C1CCOCC1,inactive
9,C[C@@H]1CCCCO[C@@H](CN(C)S(=O)(=O)c2ccc(Cl)cc2)[C@H](C)CN([C@@H](C)CO)C(=O)c2cc(NC(=O)Nc3cccc4ccccc34)ccc2O1,inactive
10,C[C@H]1CN([C@@H](C)CO)C(=O)Cc2cc(NC(=O)Nc3cccc4ccccc34)ccc2O[C@@H]1CN(C)C(=O)Nc1ccccc1,inactive
11,COc1ccc(NC(=O)Nc2ccc3c(c2)C(=O)N([C@H](C)CO)C[C@@H](C)[C@H](CN(C)Cc2ccc(C(F)(F)F)cc2)O3)cc1,inactive
12,C[C@@H]1CCCCO[C@@H](CN(C)C(=O)C2CCCCC2)[C@H](C)CN([C@H](C)CO)C(=O)c2cc(NC(=O)Nc3ccc4c(c3)OCO4)ccc2O1,inactive
13,C[C@H]1CN([C@@H](C)CO)C(=O)Cc2cc(NC(=O)Nc3ccc(F)cc3)ccc2O[C@@H]1CN(C)Cc1ccc(C(F)(F)F)cc1,inactive
14,COC1=C(OC)C(=O)C(CCCCCCCCCCO)=C(C)C1=O,active
15,C[C@H](CO)N1C[C@H](C)[C@H](CN(C)C(=O)Nc2ccc3c(c2)OCO3)Oc2c(NC(=O)Nc3ccc(C(F)(F)F)cc3)cccc2C1=O,inactive
16,O=C(CCCCCCC(=O)Nc1ccc([C@H]2C[C@H](c3ccccc3)O[C@H](c3ccc(Oc4ccccc4)cc3)O2)cc1)NO,active
17,CC(=O)N1C[C@@H](NC(=O)c2nccn2C)[C@@H]2OCCC[C@@H]21,inactive
18,C[C@@H]1CN([C@H](C)CO)C(=O)Cc2cc(NC(=O)Cc3ccccc3)ccc2O[C@@H]1CN(C)Cc1ccc(Cl)c(Cl)c1,active
19,C[C@H]1CCCCO[C@H](CN(C)Cc2ccc(C(=O)O)cc2)[C@@H](C)CN([C@@H](C)CO)C(=O)c2cc(NC(=O)C3CCCCC3)ccc2O1,inactive
20,C[C@@H]1CN([C@@H](C)CO)C(=O)Cc2cc(NS(=O)(=O)c3ccccc3)ccc2O[C@@H]1CN(C)Cc1ccc(C(=O)O)cc1,inactive
